The source of these data is PubChem BioAssay AID1851 (National Center for Advancing Translational Sciences (NCATS), 2009).

The structures appear in SMILES notation. Values joined by “and” are separate entries in the source; they are usually repeats but may differ in a detail not shown here. Equal entries are not always repeated. About 5,800 (36%) of roughly 16,000 compounds were called active. Another 23% or so got no clear call; they are omitted. Some of the results follow. Values without a mark were called inactive. Calls come from the whole dose curve; as a rule, active = well fitted curve in the direction sought with a large enough effect; inconclusive = small, poorly fitted or top-dose-only effect, or effect the other way; inactive = no such curve, though single readings can be large or run the other way.
% is set by controls: 0 for no effect and ±100 for the full control effect.

The target of the assay is Cytochrome P450 2C19 (Homo sapiens) (UniProt P33261). Description: Cytochrome panel assay with activity outcomes. To be noted: recombinant CYP, pro-luciferin dealkylation, luminescence, p450-cyp2c19; series mostly up to 57.1 µM; activity, negative = inhibition: at the top concentration.
Chain of Cytochrome P450 2C19 (Homo sapiens) (P33261 whole entry, looked up): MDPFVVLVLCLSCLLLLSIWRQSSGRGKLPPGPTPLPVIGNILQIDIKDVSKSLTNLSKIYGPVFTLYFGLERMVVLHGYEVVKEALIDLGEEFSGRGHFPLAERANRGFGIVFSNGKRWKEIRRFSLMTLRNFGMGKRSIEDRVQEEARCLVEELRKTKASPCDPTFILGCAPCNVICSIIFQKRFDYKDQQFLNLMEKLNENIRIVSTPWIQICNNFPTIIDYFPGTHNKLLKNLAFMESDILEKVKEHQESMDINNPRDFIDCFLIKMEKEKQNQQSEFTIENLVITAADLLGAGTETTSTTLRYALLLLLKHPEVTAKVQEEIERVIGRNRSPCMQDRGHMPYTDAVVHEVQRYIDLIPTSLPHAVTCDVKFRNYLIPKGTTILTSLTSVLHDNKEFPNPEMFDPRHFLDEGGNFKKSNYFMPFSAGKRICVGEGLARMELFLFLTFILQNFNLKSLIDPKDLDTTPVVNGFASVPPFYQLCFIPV
As to `O=C(/C=C/c1cccc([N+](=O)[O-])c1)NCCN1CCOCC1`, the “activity, negative = inhibition” value is -22.3%.
Consider `Cc1onc(-c2ccccc2)c1C(=O)NCCc1c[nH]c2ccccc12`, for which the AC50 was 1.78 µM (active).
Same read-out and setting: in the case of `Cc1ccc2[nH]c3c(c2c1)CN(C(=O)CN1c2ccc(F)cc2CCC1C)CC3` (centres undefined) it was 3.55 µM (active).
Regarding `CCNc1ncc2nc(-c3ccccc3)c(=O)n(Cc3ccc(F)cc3)c2n1`, the “activity, negative = inhibition” value was -39%.
With `O=C(CSc1nc2ccccc2s1)c1sc2sc3ccccc3[n+]2c1O`, the “activity, negative = inhibition” value is -17.6% [at 11.4 µM].
For `COc1ccc(NC(=O)N2CCC3(CC2)CCN(C(=O)c2cnccn2)CC3)cc1`, the concentration at half-maximal activity (AC50) was 25.1 µM (active).
As to `COC(=O)[C@H]1C[C@@H]1[C@H](NC(C)=O)c1ccccc1`, the “activity, negative = inhibition” value is -28.9%.
`CC(C)[C@H](CO)Nc1nc(Nc2ccc(C(=O)O)c(Cl)c2)c2ncn(C(C)C)c2n1`: the “activity, negative = inhibition” value was -34.9%.
The same measure, in the same setting: in the case of `Nc1nc2c(nc(Br)n2[C@@H]2O[C@H]3COP(=O)(O)O[C@@H]3[C@H]2O)c(=O)[nH]1` it was 36.8%; in that of `CC(C)OC(=O)c1cccc(C(=O)Oc2ccc(Br)cc2)n1`, -3.45%; in that of `C[N+](C)(C)CCCCCCCCCC[N+](C)(C)C`, 35%.
In the case of `O=S(=O)(Nc1ccc2oc(-c3ccccc3)nc2c1)c1ccccc1`, the AC50 was 0.631 µM (active).
As to `CCNc1ncc2nc(CCc3ccccc3)c(=O)n(Cc3ccc(F)cc3)c2n1`, the “activity, negative = inhibition” value is -33.5%.
For the compound `O=C(CC(=O)c1ccncc1)c1ccccc1`, the half-maximal activity concentration (AC50) was 0.398 µM (active).
Consider `CC(C)C(=O)NCCc1nc2ccccc2n1CCCOc1ccc(Cl)cc1`, for which the AC50 is 2 µM (active).
The same measure, in the same setting: in the case of `Cc1ccccc1CSc1nsc(N)n1` it was 11.2 µM (active); in that of `N#Cc1cccc(C(c2nnnn2C2CCCC2)N2CCCCCC2)c1` (centres undefined), 5.62 µM (active).
Regarding `COc1cccc(C2C3(C#N)C(N)=NC(OC)(OC)C23C#N)c1` (centres undefined), the AC50 was 4.47 µM (active).
For `CN1CCc2c(c3c(n2C)CCN(C)[C@H]3c2ccccc2F)[C@@H]1c1ccccc1F`, the “activity, negative = inhibition” value was -14.2%.
For the compound `C(=N/Nc1nnc2c(n1)[nH]c1ccccc12)/c1cccnc1`, the activity, negative = inhibition is -3.42% [at 11.4 µM].
Turning to `CCOC(=O)C1=C(CSc2nc(-c3ccccc3)ccc2C#N)OC(N)=C(C#N)C1c1ccc(OC)cc1` (centres undefined), the AC50 was 2.82 µM (active).
As to `Cc1ccccc1-c1nc(N(C)Cc2ccco2)c2ccccc2n1`, the half-maximal activity concentration (AC50) was 10 µM (active).
Turning to `COc1ccc(C2C(C(=O)N3CCN(C)CC3)c3ccccc3C(=O)N2C2CCCCC2)cc1` (centres undefined), the “activity, negative = inhibition” value was 2.2%.
As to `O=C(Nc1ccccc1)N(Cc1ccccc1)CC(O)C(F)(F)F` (centres undefined), the AC50 is 5.01 µM (active).
On the same count and under the same terms, in the case of `CN(C)CN1CSC(=S)N(CN(C)C)C1` it was 3.16 µM (active); in that of `C=CCn1c(C)cc(C(=O)CN2C(=O)c3ccccc3C2=O)c1C`, 3.98 µM (active).
`Cc1nc2cccc([N+](=O)[O-])c2n1CCCN(C)C`: the “activity, negative = inhibition” value is 37.8% [at 11.4 µM].
In the case of `CC(C)[C@@H](OCc1ccccc1)[C@H](C)/C=N\O[C@@H](C)c1cn([C@H](CO)Cc2ccccc2)nn1`, the activity, negative = inhibition is -16.9% [at 11.4 µM] and -29.7% [at 11.4 µM].
As for `COc1ccc2nc3c(c([Si](C)(C)C(C)(C)C)c2c1)Cn1c-3cccc1=O`, the concentration at half-maximal activity (AC50) was 2 µM (active).
Still for that read-out and setting: as for `O=C(c1coc(=O)c2ccccc12)N1CCN(Cc2ccccc2)CC1`, the figure is 2.24 µM (active); as for `CC1(C)Cc2c(sc3nc(-c4ccccc4)n(N)c(=O)c23)CO1`, 25.1 µM (active).
Consider `CCC(C)NC(=O)c1c(C)cc(=O)oc1C` (centres undefined), for which the “activity, negative = inhibition” value was 41.3%.
As for `CCN1C/C(=C\c2cccc(C)c2)c2nc3ccccc3c(C(=O)O)c2C1`, the “activity, negative = inhibition” value was -22.5%.
As to `COc1ccccc1C(=O)N1CCN(c2ccccn2)CC1`, the AC50 was 7.08 µM (active).
Still for that read-out and setting: in the case of `COc1ccc(-c2cc3ccccc3n2CC(O)CNCCO)cc1` (centres undefined) it was 14.1 µM (active).
Turning to `Cc1ccccc1S(=O)(=O)c1c(C)cc(-c2ccccc2)[nH]c1=O`, the “activity, negative = inhibition” value was -7.26%.
In the case of `COCc1nnc(NC(=O)c2ccc(S(=O)(=O)N3CCCCCC3)cc2)o1`, the “activity, negative = inhibition” value was -18.3%.
Same read-out and setting: in the case of `CC(C)N(CC(=O)O)CC(=O)O` it was -17.1% [at 11.4 µM].
Regarding `N[C@@H](Cc1[nH]nc2ccccc12)C(=O)O`, the activity, negative = inhibition is 2.15% [at 11.4 µM].
Take `Cc1ccc(CN2C(=O)CCC2C(=O)NCc2cccnc2)cc1` (centres undefined): the AC50 is 22.4 µM (active).
As for `FC(F)Sc1ccc(N=C2NN=C(c3ccc4c(c3)OCCO4)CS2)cc1`, the AC50 is 2.24 µM (active).
Same read-out and setting: in the case of `CNC(=O)C(=O)NCCc1ccc(Cl)cc1` it was 1.12 µM (active); in that of `Cc1ccc(C(=O)C(OC(=O)CCC(=O)Nc2cccc(C)c2)c2ccccc2)cc1` (centres undefined), 11.2 µM (active).
For the compound `CCN(CC)N=Nc1[nH]nc2nc(C)cc(C)c12`, the “activity, negative = inhibition” value was -25.4%.
`O=c1cc(N2CCC(Cc3ccccc3)CC2)[nH]c(=O)n1C1CCCCC1`: the half-maximal activity concentration (AC50) was 3.16 µM (active).
Still for that read-out and setting: as for `CNC(=O)c1ccc(-c2sc3nc(N4CCOCC4)c4c(c3c2N)CC(C)(C)OC4)o1`, the figure is 11.2 µM (active).
Turning to `CN1CCN(c2ccnc(-c3ccc(N(C)C)cc3)n2)CC1`, the “activity, negative = inhibition” value is -40.7%.
For the compound `COCCn1c(=O)c(-c2cccs2)nc2cnc(N(C)C)nc21`, the “activity, negative = inhibition” value was -26.2%.
As for `CC(C)(C)CNCCO`, the “activity, negative = inhibition” value is 7.05% [at 11.4 µM].
